CBFb-RUNX1 inh – inhibitors of human CBF-beta and RUNX1 interaction; Q01196+Q13951; AlphaScreen CBFb-His/RUNX1-biotin binding, biochemical; Potency, µM (top dose mostly 59.8 µM), inactives show top-dose activity, negative = inhibition, usual class: inhibitors; 230,000 tested, under 10 active; also: % of control where 0% means no effect
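CBFb-His/RUNX1-biotin, 30 nM each, preincubated 20 min RT; compound 15 min RT; Ni + streptavidin beads 50 ng each, 90 min RT; AlphaScreen read.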
PTAP TSG101 blk – blocks PTAP/TSG101 interaction to inhibit HIV-1 budding. Q99816. Fluorescence polarization, FITC-PTAP peptide / Tsg101 binding. Potency, µM (doses to about 115 µM), for the others: top-dose activity change, negative = inhibition, most hits filed as inhibitors. 340,000 tested, under 10 active. AID 493005; active = well fitted inhibition curve with a large enough effect in the main read-out, with a control signal flat, not every such curve was filed as active; inconclusive = small, poorly fitted or top-dose-only effect, or effect the other way, or a change in a side signal; inactive = no such curve, though single readings can be large or run the other way; also: potency is read from the fitted curve at half-maximal effect; % of control where 0% means no effect
Target sequence (Q99816 whole entry, looked up): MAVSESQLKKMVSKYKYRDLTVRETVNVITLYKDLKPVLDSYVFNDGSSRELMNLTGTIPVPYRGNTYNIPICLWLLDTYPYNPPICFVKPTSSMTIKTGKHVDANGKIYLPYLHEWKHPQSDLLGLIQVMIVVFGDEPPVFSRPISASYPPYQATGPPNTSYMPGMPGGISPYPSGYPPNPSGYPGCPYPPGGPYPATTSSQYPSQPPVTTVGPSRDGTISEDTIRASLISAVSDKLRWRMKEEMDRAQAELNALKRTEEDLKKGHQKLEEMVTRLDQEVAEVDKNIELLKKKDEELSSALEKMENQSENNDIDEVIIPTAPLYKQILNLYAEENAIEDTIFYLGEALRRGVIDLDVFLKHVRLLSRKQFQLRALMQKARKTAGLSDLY
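Steps: Tsg101 binding domain dispensed (10 uM final), compounds pinned in DMSO, FITC-labeled PTAP-motif peptide added (50 nM final); after 20 min binding at room temperature, polarization measured.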
MBNL1 CUG block – MBNL1-poly(CUG) RNA binding inhibition; TR-FRET MBNL1-His/biotin-(CUG)12 binding, 665/545 ratio; 280,000 compounds, 0.036% hits; Potency, µM (highest dose often 57.5 µM), without a hit: at the top dose activity change, negative = inhibition, actives largely listed as inhibitors; active = well fitted inhibition curve with a large enough effect in the signal ratio, with a control signal flat, not every such curve was filed as active; inconclusive = small, poorly fitted or top-dose-only effect, or effect the other way, or a change in a side signal; inactive = no such curve, though single readings can be large or run the other way; the % refers to the signal ratio; also: potency is read from the fitted curve at half-maximal effect; % is scaled to controls: 0 for no effect and ±100 for the full control effect
Target sequence (Q9NR56 whole entry, looked up): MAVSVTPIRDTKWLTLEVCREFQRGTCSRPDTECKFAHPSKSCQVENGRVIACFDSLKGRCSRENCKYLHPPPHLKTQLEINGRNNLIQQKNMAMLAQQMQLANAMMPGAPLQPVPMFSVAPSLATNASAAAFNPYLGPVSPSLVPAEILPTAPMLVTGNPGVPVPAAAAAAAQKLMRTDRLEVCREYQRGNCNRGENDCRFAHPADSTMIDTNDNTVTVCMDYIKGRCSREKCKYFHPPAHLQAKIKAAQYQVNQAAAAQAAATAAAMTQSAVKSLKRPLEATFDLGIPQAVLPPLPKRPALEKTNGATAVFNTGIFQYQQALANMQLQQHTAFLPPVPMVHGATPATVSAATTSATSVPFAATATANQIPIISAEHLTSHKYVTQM
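Compound titration spanned 92 nM–58 uM against the MBNL1-His/biotin-(CUG)12 complex. After 60 min at room temperature with 5 nM streptavidin-XL665 and 0.055 ng/ul terbium anti-His, ratiometric 665/545 nm emission (Ex 340 nm) normalized to controls.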
TSHR antag – antagonists of human thyroid stimulating hormone receptor | TSHR-expressing cells, TSH-stimulated cAMP HTRF, 2 h; active compounds read low | activity change, negative = inhibition, % at 11.5 µM | 330,000 compounds, 0.2% hits | AID 504810;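 active = activity change below a set negative limit, meaning inhibition stronger than a set level, cut at about -70% in these data; inconclusive = activity change between two set negative limits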; also: % is scaled to controls: 0 for no effect and ±100 for the full control effect
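Competitive HTRF cAMP read-out (cryptate anti-cAMP antibody, cAMP-d2; 30 min, room temperature) in freshly harvested TSHR cells. Compounds added before TSH at EC80 (4nM final), followed by 2 hours' incubation at 37 deg C.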
TCR activator – T cell receptor activation; primary human leukocytes, anti-CD3, IL-2 HTRF, 48 h; Potency, µM (series often up to 9.22 µM), inactives show at the highest dose activation of IL-2 secretion, hits mostly activators; 330,000 tested, under 10 active; also: % of control where 0% means no effect
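IL-2 release read by HTRF sandwich (Eu cryptate donor, d2 acceptor, 665 nm emission) after 48 hr exposure of primary human leukocytes to compound together with anti-CD3 beads in the absence of co-stimulatory signals.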
Integrin act MD – activates integrin-mediated alleviation for muscular dystrophy. 350,000 compounds, 0.064% hits. Potency, µM (titrated, usually from 38.3 µM), for the others: at the top dose activation, hits mostly activators. alpha7betagal myoblasts, beta-gal FDG fluorescence, 48 h;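 also: potency is read from the fitted curve at half-maximal effect; 100% = response of the positive control SU9516; nearly all actives have a fitted effect of over 60% in size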
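alpha7betagal+/- myoblasts (passage 13, 250/well) treated 48 h at 37C with compounds at 1:260 dilution of DMSO stock. Lysed, then beta-galactosidase activity read as FDG fluorescence (ex 480/em 540) after 30 min, with pre-read for autofluorescence.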
MBNL1-CUG FRET – MBNL1-poly(CUG) RNA binding inhibition confirmed; AID 493199; shares compounds with MBNL1 CUG block; 140 compounds, 50% hits; Potency, µM (titrated, usually from 57.6 µM), without a hit: top-dose activity change, negative = inhibition, most hits filed as inhibitors; TR-FRET MBNL1-His / biotin-(CUG)12 binding, 60 min
MBNL1 AlphaScrn – MBNL1-CUG RNA binding inhibition, AlphaScreen validation; shares compounds with MBNL1 CUG block; AlphaScreen MBNL1-His / biotin-(CUG)12 binding; Potency, µM (doses to about 57.7 µM), inactives show top-dose activity, negative = inhibition, hits mostly inhibitors; 140 compounds, 30% hits; AID 493205
Menin-MLL HTRF – MBNL1-CUG RNA binding inhibitor counterscreen activity; 120 compounds, 20% hits; shares compounds with MBNL1 CUG block; AID 651843; Potency, µM (doses to about 57.6 µM), for inactives: at the top dose activity, negative = inhibition, most hits filed as inhibitors; His-Menin/biotin-MLL peptide TR-FRET counterscreen
* marks the source's active call; other numbers are inactive results; ! = repeats disagree; [ ] = another dose, or the depositor's remark. A selection: hits, their analogues and other compounds. The true share with any hit is near 0.26%. Unless noted, calls follow the shape of the dose curve; as a rule, active = well fitted curve in the direction sought with a large enough effect; inconclusive = small, poorly fitted or top-dose-only effect, or another doubt; inactive = no such curve, though single readings can be large; an effect the other way counts as inactive or inconclusive.

O=C1C(SCCO)=C(SCCO)C(=O)c2ccccc21 was read as CBFb-RUNX1 inh -2.0%, PTAP TSG101 blk inconclusive, MBNL1 CUG block inconclusive, TSHR antag -86.5*!, TCR activator 1.7%, MBNL1-CUG FRET 5.01µM* and MBNL1 AlphaScrn 10µM*.
Screening COCCNC(=O)CCC1CCN(C/C=C/c2ccccc2OC)CC1 returned PTAP TSG101 blk -3.8%, MBNL1 CUG block -34.3%, TSHR antag 21.1, TCR activator -3.6%, Integrin act MD -1.8%, MBNL1-CUG FRET -20.2%, MBNL1 AlphaScrn inconclusive and Menin-MLL HTRF 4.5%.
Screening O=c1[nH]c(Nc2ccc(F)cc2)cc2ccccc12 returned CBFb-RUNX1 inh -26.1%, PTAP TSG101 blk -12.4%, TSHR antag 7.8, TCR activator 8.4%, Integrin act MD 18.8%, MBNL1-CUG FRET 32.6µM*, MBNL1 AlphaScrn 13µM* and Menin-MLL HTRF 2.0%.
Screening CNC[C@H](O)c1ccc(O)c(O)c1 returned CBFb-RUNX1 inh inconclusive, PTAP TSG101 blk -4.4%, MBNL1 CUG block 22.4µM*, TSHR antag -16.9, TCR activator -5.4%, MBNL1-CUG FRET -13.7%, MBNL1 AlphaScrn -1.8% and Menin-MLL HTRF 4.5%.
`CC1=C(SCc2ccccc2)C(=O)c2ccccc2C1=O` gave PTAP TSG101 blk -10.0%, TCR activator 2.6% and Integrin act MD -72.5%.
O=C(C1=C(O)C(=O)N(CCN2CCOCC2)C1c1ccc(Cl)cc1)c1cc2ccccc2o1 (stereo unspecified) was read as PTAP TSG101 blk -8.3%, MBNL1 CUG block 54.8%, TSHR antag -14.7, TCR activator -3.1% and Integrin act MD -3.1%.
`COc1cccc(CNC(=O)CCC2CCCN(C/C=C/c3ccccc3OC)C2)c1` (stereo unspecified) gave CBFb-RUNX1 inh 3.5%, PTAP TSG101 blk -0.2%, MBNL1 CUG block 6.5%, TSHR antag 8.3, TCR activator 3.8% and Integrin act MD -10.4%.
N#Cc1cccc(-c2csc(N3CCC(C(N)=O)CC3)n2)c1 was read as TSHR antag -9.2.
Screening CCCn1c2ccccc2c2nnc(SCc3[nH]c(=O)[nH]c3C(=O)CCCCC(=O)OCC)nc21 returned CBFb-RUNX1 inh 5.1%, PTAP TSG101 blk 3.2%, MBNL1 CUG block inconclusive, TSHR antag -3.6, TCR activator 0.1%[46.1 µM] and Integrin act MD -13.9%.
Screening Cc1ccc(C(=O)NCCN2C3=NC[C@H](C(C)C)N3C[C@H]2Cc2ccc(O)cc2)cc1Br returned CBFb-RUNX1 inh 6.0%, PTAP TSG101 blk -1.8%, MBNL1 CUG block 39.8µM*, TSHR antag -1.3, TCR activator -0.4%, Integrin act MD -30.1%, MBNL1-CUG FRET 41.1µM*, MBNL1 AlphaScrn inconclusive and Menin-MLL HTRF -26.4%.
COc1ccc(C(C(=O)NC2CCCCC2)N(C(=O)c2snc(C(N)=O)c2N)c2ccc(OC)cc2OC)cc1 (stereo unspecified) was read as PTAP TSG101 blk -2.8%, MBNL1 CUG block -24.4%, TSHR antag -1.6, TCR activator -7.2% and Integrin act MD 0.0%.
Screening CCOC(=O)c1sc(NC(=O)CSc2nccc(C)n2)c(C#N)c1C returned CBFb-RUNX1 inh 3.7%, PTAP TSG101 blk -0.1%, MBNL1 CUG block -2.5%, TSHR antag -9.6, TCR activator -2.3% and Integrin act MD 2.8%.
For c1ccc2c(c1)SCc1c-2[nH]c2ccccc12 the results were CBFb-RUNX1 inh -25.2%.
Screening CCCCCCCCCCCCCCCCOC[C@H](COP(=O)([O-])OCC[N+](C)(C)C)OC(=O)CCCCCCCC(=O)O returned CBFb-RUNX1 inh -7.4%.
For CCC1(c2ccccc2)NC(=O)NC1=O (stereo unspecified) the results were CBFb-RUNX1 inh -3.4%.
For CC(Sc1ncc(C#N)c(N)n1)C(=O)Nc1ccccc1 (stereo unspecified) the results were CBFb-RUNX1 inh 7.6%, PTAP TSG101 blk -7.6%, MBNL1 CUG block 39.8µM*, TSHR antag 1.4, TCR activator -0.7%, Integrin act MD -7.3%, MBNL1-CUG FRET -0.8%, MBNL1 AlphaScrn inconclusive and Menin-MLL HTRF -2.3%.
For Cc1ccc(NC(=O)[C@@H](C)NC(=O)[C@@H]2Cc3ccccc3CN2)cc1 the results were PTAP TSG101 blk -6.6%, MBNL1 CUG block 0.0%, TSHR antag -8.0, TCR activator -5.2% and Integrin act MD 18.1%.
Cc1nc2ccccc2n1CC(=O)N/N=C\c1ccccn1 was read as CBFb-RUNX1 inh -7.0%, PTAP TSG101 blk -7.5%, MBNL1 CUG block 5.6%, TSHR antag 4.0, TCR activator -27.1% and Integrin act MD 13.3%.
COc1cc(C(=O)N/N=C/c2ccc(OC)c(CN3CCN(c4ccc(F)cc4)CC3)c2)ccc1O was read as CBFb-RUNX1 inh 0.4%, PTAP TSG101 blk -12.5%, MBNL1 CUG block 31.6µM*, TSHR antag -1.8, TCR activator 2.2%, Integrin act MD 22.6%, MBNL1-CUG FRET inconclusive, MBNL1 AlphaScrn -29.2% and Menin-MLL HTRF -18.5%.
For CCOC(=O)CCCCC(=O)c1[nH]c(=O)[nH]c1Cn1ccnc1 the results were CBFb-RUNX1 inh 2.8%, PTAP TSG101 blk -1.1%, MBNL1 CUG block 39.8µM*, TSHR antag -6.5, TCR activator 16.2%, Integrin act MD 12.1%, MBNL1-CUG FRET 41.1µM*, MBNL1 AlphaScrn inconclusive and Menin-MLL HTRF -2.7%.

Compound activity (PubChem BioAssay)
